SRC1 inh = inhibits human SRC1 coactivator; Q15788; inhibition, % at 3.6 µM; AID 588354; HEK293 GAL4-SRC1 luciferase reporter, luminescence; 360,000 tested, 0.12% active;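 active = inhibition above the campaign mean plus 3 SD, with each screening campaign given its own cutoff, cut at about 60% in these data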
COUP-TFII inh = NR2F2 (human) inhibition, primary screen; HEK293T NGFI-A luciferase reporter, luminescence; 370,000 tested, 0.7% active; inhibition, % at 8.6 µM;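 active = inhibition above a per-plate cutoff, mean inhibition of test wells between control levels plus 3 SD, cut at about 38% in these data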;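 note: cells cotransfected with COUP-TFII expression vector driving the NGFI-A reporter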
NCOA3 inh = human NCOA3 inhibition. Q9Y6Q9. HEK293 GAL4-SRC3 luciferase reporter, luminescence. inhibition, % at 3.6 µM. 360,000 tested, 0.17% active;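 active = inhibition above a per-campaign cutoff, the mean of all compounds plus 3 SD, cut at about 60% in these data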;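 note: higher means less SRC3-driven luciferase light from the GAL4 reporter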
LRH-1 inv ag = suppresses constitutive activity of human LRH-1. O00482. HEK293T StAR-luciferase reporter, LRH-1 transfected, 24 h. inhibition, % at 3.6 µM. 360,000 tested, 0.13% active. AID 602396;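 active = inhibition above the mean inhibition of all tested compounds plus 3 SD, cut at about 73% in these data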
GalR3 antag = blocks the human galanin receptor 3; HEK293 GalR3-CNG cAMP membrane potential fluorescence; galR3 body fused to GalR1 C-terminus; 360,000 tested, 0.44% active; inhibition, % at 3 µM;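 active = inhibition above the screen-wide average plus 3 SD, cut at about 13% in these data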;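 note: forskolin and galanin both at EC90 stimulate the cells; cAMP rise reported by CNG channel membrane potential dye signal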
SRC2 inh = human SRC2 (NCOA2) inhibition | 370,000 tested, 0.17% active | inhibition, % at 9 µM | Q15596 | HEK293 GAL4-SRC2 luciferase reporter, luminescence;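 active = inhibition above the mean inhibition of all tested compounds plus 3 SD, set per campaign, cut at about 52% in these data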
VP16 Luc counter = inhibits VP16 reporter, flagging COUP-TFII antagonist hits. HEK293 Gal4-VP16 luciferase reporter, luminescence. inhibition, % at 8.5 µM. AID 687007. shares compounds with COUP-TFII inh. 2,500 tested, 25% active; in the data active = inhibition above about 13%
NR2F2 inh conf = confirmation of human COUP-TFII (NR2F2) inhibitors; shares compounds with COUP-TFII inh; HEK293 NGFI-A luciferase reporter, luminescence; inhibition, % at 8.5 µM; 2,500 tested, 45% active;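 active = mean inhibition over three repeats above a set limit taken from the earlier primary screen, cut at about 38% in these data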
A number is an active result; . = inactive; / = not tested or not shown. The list is not random: actives were taken first. Their share in the collection is about 1.1%.

SMILES	SRC1 inh	COUP-TFII inh	NCOA3 inh	LRH-1 inv ag	GalR3 antag	SRC2 inh	VP16 Luc counter	NR2F2 inh conf
CCc1cc(C(=O)NC2CCCc3c2cnn3-c2ccc(F)cc2F)no1 (stereo unspecified)	.	53	.	.	.	.	.	.
O=S(=O)(Nc1cc(Sc2ncn[nH]2)c(O)c2ccccc12)c1ccccc1	89.5	71.6	83.6	88.8	.	69.5	.	.
C[C@@H](CO)N(Cc1cn(Cc2ccccc2)nn1)S(=O)(=O)c1ccc(F)cc1Br	/	.	/	/	/	.	/	/
Cc1ccc(NC(=O)c2cc(S(=O)(=O)N3CCCCC3)cs2)cc1	.	47.8	.	.	.	.	.	.
Cc1cc2c([nH]c3ccccc32)c2c1OC(C)(C)C=C2	.	.	.	.	.	.	/	/
CCN(CC)S(=O)(=O)c1cc(NC(=O)Cc2ccc(S(=O)(=O)N3CCOCC3)s2)ccc1Cl	.	64	.	.	.	.	.	.
COc1cc(C(C)=O)ccc1OCC(=O)Nc1ccc(C)c(S(=O)(=O)N2CCCCCC2)c1	.	47	.	.	.	.	.	.
Cc1ccc(-n2c(SCC(=O)NN=Cc3ccc(-c4ccccc4)cc3)nnc2-c2ccccc2)cc1	/	.	/	/	/	.	/	/
CCN(CC)c1ccc(Nc2nc(N3CCOCC3)c3ccccc3n2)cc1	.	59.7	.	.	.	.	.	43.0
CC1(C)Oc2cc3oc(-c4cc(O)cc(O)c4)cc3cc2CC1O (stereo unspecified)	.	41	.	.	.	.	.	.
O=C1NC(=O)C2(CCc3ccccc32)N1 (stereo unspecified)	.	.	.	.	.	.	/	/
Cc1cc(/C=N/Nc2ncnc(N)c2[N+](=O)[O-])c(C)n1-c1ccccc1	.	52	.	.	.	.	44	78
Clc1ccc(-c2nnc(CSc3nnc(-c4cccs4)n3Cc3ccccc3)o2)cc1	.	51	.	.	.	.	.	47
O=C(Nc1ccc(Cc2ccncc2)cc1)c1ccc(S(=O)(=O)N2CCOCC2)cc1	.	41.4	.	.	.	.	.	.
CC(C)(C)[C@H]1C=C(C(=O)Nc2ccccc2)O[C@@H](OCCCCO)C1	.	63	.	.	.	.	.	.
OCCN1CCCC12CCC(c1ccccc1)CC2 (stereo unspecified)	/	.	/	/	/	.	/	/
Cc1ccc(S(=O)(=O)N2CCc3ccccc3CC2)cc1	.	66	.	.	.	.	.	50
O=C(OC12CCCN(C1)/C(=C/c1ccc(Cl)cc1)C2)c1ccno1 (stereo unspecified)	/	.	/	/	/	.	/	/
O=C(NCCCn1ccnc1)c1ccc(S(=O)(=O)N2CCCCCC2)cc1	.	.	.	.	.	.	/	/
CCNc1nc(-c2sc(NC(=O)C(C)(C)C)nc2C)c(-n2cc(-c3ccccc3)nn2)s1	/	66.0	/	.	.	.	.	41.0
O=C(CSc1nnc(-c2ccc(Cl)cc2)n1Cc1ccco1)Nc1ccc(S(=O)(=O)Nc2nccs2)cc1	/	.	/	/	/	.	/	/
Cc1nn(C(C)(C)C)c(C)c1/C=N/OC(=O)Nc1ccc(Cl)c(Cl)c1	.	68.8	79.0	.	.	70.2	48.7	84.2
CCOC(=O)Cc1ccc(NC(=O)c2ccc(C(C)(C)C)cc2)cc1	.	58	.	.	.	78	46	53
COc1ccc(-c2cc(C(=O)Nc3ccc(C)c(C)c3)no2)cc1	.	.	.	.	.	.	/	/
Cc1ccc(Cn2cc(CN3[C@@H](Cc4ccccc4)COc4cc(Br)ccc4S3(=O)=O)nn2)cc1	/	.	/	/	/	.	/	/
SMILES	SRC1 inh	COUP-TFII inh	NCOA3 inh	LRH-1 inv ag	GalR3 antag	SRC2 inh	VP16 Luc counter	NR2F2 inh conf
O=C(CSc1nc2ccccc2o1)Nc1nc2c(s1)CCCC2	.	52	.	.	.	.	.	.
N#Cc1nc(N2CCCCC2)nc(N2CCOCC2)n1	.	.	.	.	.	.	/	/
CCN(C(C)=O)c1cnc(C=NNC(N)=S)c2ccccc12	.	.	.	.	.	.	/	/
COc1ccc(-c2cnc3c(NC=O)cc(-c4ccc(S(C)(=O)=O)cc4)cn23)cc1OC	.	.	.	.	.	.	/	/
CN(C)S(=O)(=O)c1ccc(NC(=O)Cc2ccc(S(=O)(=O)N3CCOCC3)s2)cc1	.	.	.	.	.	.	/	/
O=C(Nc1ccc(Oc2cccnc2)cc1)C1CCN(Cc2cccc(Cl)c2)CC1	.	38	.	.	.	.	13	.
O=C(NCCc1cccc(Cl)c1)c1ccc(OC2CCN(Cc3ccccn3)CC2)cc1	.	61	.	.	.	.	.	40
Cc1nnsc1C(=O)NC1CCCc2c1cnn2-c1ccccc1F (stereo unspecified)	.	45	.	.	.	.	.	45
COc1cccc(CNc2nc(NCC3CC3)nc3ccsc23)c1OC	.	59	.	.	.	.	.	.
NC(=O)C1CCN(c2nc(-c3ccc4c(c3)OCCCO4)cs2)CC1	/	.	/	/	/	/	/	/
C/C(=N\Nc1nc2ccccc2[nH]1)c1cc2ccccc2o1	.	.	.	.	.	.	/	/
CCOc1ccc(-c2noc(CCC(=O)O)n2)cc1	.	81.8	.	.	.	73.1	66.2	57.0
COc1ccc2[nH]c(=O)c3c(c2c1)OC(C)(C)C=C3	.	44	.	.	.	63	.	.
CC1=C(C(=O)NC2CCCc3c2cnn3-c2ccc(F)cc2F)OCCO1 (stereo unspecified)	.	47	.	.	.	.	.	.
CCCCCCCC/C=C\CCCCCCCC(=O)NCCc1ccc(O)c(O)c1	.	59	62	78	.	.	.	.
CN(CC(=O)Nc1ccc(F)cc1)C(=O)c1cccc(S(=O)(=O)N2CCN(c3ccccc3)CC2)c1	.	.	.	.	.	.	/	/
Cc1ccc(Cn2nnc3c2-c2ccccc2S(=O)(=O)N(C2CC2)C3)cc1	/	.	/	/	/	.	/	/
O=C(CC1CCCC1)N[C@H](C(=O)N1CCC[C@H]1C(=O)NC1CCCC1)c1ccccc1	/	.	/	/	.	.	/	/
Cc1ccoc1C(=O)Nc1ccc(CC(=O)O)cc1	.	76.2	.	.	.	83.3	69.8	65.7
CCOC(=O)SC1=N/C(=C\c2ccc(N(C)C)cc2)C(=O)S1	.	.	.	.	.	.	/	/
Cc1cc(-c2ccc(C(C)C)c(S(=O)(=O)N3CCOc4ccccc43)c2)on1	.	.	.	.	.	.	/	/
Cc1cccc(OCCCC(=O)Nc2ccc(Cl)c(S(=O)(=O)N3CCOCC3)c2)c1	.	39	.	.	.	.	.	39
COCc1cc(N2CCNC[C@@H]2C)ccc1N1CCN(Cc2ccccc2)[C@H](C)C1	/	.	/	/	.	.	/	/
CN(Cc1cccc2cnccc12)C(=O)c1cc(COc2ccc(F)cc2F)on1	.	45.0	.	.	.	.	.	.
